D1 agonist – human D1 receptor agonism. P21728. HEK293 T-REx D1 cells, calcium flux, agonist mode. activation, % at 2 µM. 360,000 tested, 1% active; in the data active = activation above about 30%; note: 0% is about no effect
Target sequence (P21728 whole entry, looked up): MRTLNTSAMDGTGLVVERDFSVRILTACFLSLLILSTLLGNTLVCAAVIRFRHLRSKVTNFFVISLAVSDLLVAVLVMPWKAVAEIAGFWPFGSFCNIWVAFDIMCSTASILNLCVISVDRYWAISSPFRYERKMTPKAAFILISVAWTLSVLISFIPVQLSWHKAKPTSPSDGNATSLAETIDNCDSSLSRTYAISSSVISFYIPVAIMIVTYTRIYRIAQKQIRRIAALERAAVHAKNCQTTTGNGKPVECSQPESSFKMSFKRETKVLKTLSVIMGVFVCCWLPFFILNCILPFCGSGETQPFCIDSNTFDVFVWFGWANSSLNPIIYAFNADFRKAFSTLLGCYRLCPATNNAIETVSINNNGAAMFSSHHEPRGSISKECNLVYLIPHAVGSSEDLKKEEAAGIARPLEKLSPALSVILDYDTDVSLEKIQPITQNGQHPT
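Inducible HEK293 T-REx D1 cells, force-coupled to calcium signalling, were plated at 4000 cells/well with tetracycline and held overnight at 30 C. After no-wash calcium dye loading, compound-evoked calcium rise over 180 s flagged agonists.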
DRD3 agonist – agonists of human D3 dopamine receptor | P35462 | D3R DiscoveRx beta-arrestin cells, luminescence, 90 min | max activation, % | 410,000 tested, 0.58% active | AID 652048; in the data active = max activation above about 30%; note: 0% is about no effect
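Agonist mode: compounds and dopamine controls were applied to plated cells for 90 min at 37 degrees C after an overnight attachment at 1500 cells/well. Luminescent read-out followed 30 - 60 minutes at room temperature with DiscoveRx detection reagent.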
DRD3 antagonist – blocks the human D3 dopamine receptor | P35462 | D3R cells, DiscoveRx beta-arrestin luminescence, antagonist mode; hits give low values | max response, negative = inhibition, % | 360,000 tested, 2.5% active; in the data active = max response below about -50%; inconclusive = no clear call, values can overlap the other calls; note: % is set by controls: 0 for no effect and ±100 for the full control effect
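Cells plated overnight at 1500 cells/well, then exposed to library compounds with dopamine controls for 90 minutes at 37 degrees C. DiscoveRx reagent added for 30–60 minutes at room temperature; luminescence read, quantitative HTS format.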
D1 PAM – enhances dopamine response at the human D1 receptor. P21728. HEK293 TREx D1 cells, calcium flux, dopamine EC20 potentiation. potentiation, % at 10 µM. 360,000 tested, 0.036% active; in the data active = potentiation above about 30%; note: 0% is about no effect
D1 antag – human D1 dopamine receptor antagonism | HEK293 TREx D1 cells, calcium flux, dopamine EC80; hits give low values | activity change, negative = inhibition, % at 10 µM | 360,000 tested, 3.2% active | AID 504652; in the data active = activity change below about -30%; note: % is set by controls: 0 for no effect and ±100 for the full control effect
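After overnight tetracycline induction at 30 C, force-coupled D1 HEK293 cells took up a no-wash calcium dye at room temperature. Compounds were added and monitored 180 s, and the response to EC80 dopamine was then recorded.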
Active calls of the source: *. Sampled rows, rich in hits. Any-hit rate of the full collection: about 6.1%.

Results for O=C(CCn1c(=O)oc2ccccc21)NCCCN1CCN(c2ccc(F)cc2)CC1 ?
D1 agonist: 9.1; DRD3 agonist: 1.1; DRD3 antagonist: -51.8*; D1 PAM: 0.4; D1 antag: -21.9

How did CC(C)C(=O)NC(c1ccc([N+](=O)[O-])cc1)c1c(O)ccc2ccccc12 (stereo unspecified) do in these assays?
D1 agonist: 13.7; DRD3 agonist: -9.2; DRD3 antagonist: 12.6; D1 PAM: -7.4; D1 antag: -31.9*

What do the screens show for `O=C(c1ccc(Cn2cc(Br)cn2)o1)n1cccn1`?
D1 agonist: 0.9; DRD3 agonist: -2.2; DRD3 antagonist: -51.7*; D1 PAM: -3.5; D1 antag: -13.6

Results for Cc1ccc2cn[nH]c2c1NC(N)=S ?
D1 agonist: -0.5; DRD3 agonist: -0.4; DRD3 antagonist: 1.1; D1 PAM: -6.7; D1 antag: -35.5*

What do the screens show for `O=C(Cc1ccc(F)cc1)N1CCC(CC2CC(c3cccc(Br)c3)=NO2)(C(=O)NCC2CCCCC2)CC1` (stereo unspecified)?
D1 agonist: 2.5; DRD3 agonist: -30.4; DRD3 antagonist: -50.6*; D1 PAM: 3.4; D1 antag: 6.8

How did CNc1ccc(C(=O)OCC(=O)Nc2ccnn2C(C)C)cc1[N+](=O)[O-] do in these assays?
D1 agonist: 3.5; DRD3 agonist: 4.7; DRD3 antagonist: 1.8; D1 PAM: -6.2; D1 antag: -42.1*

How did COc1ccc(NC(=O)c2oc3ccc(S(=O)(=O)N4CCCCC4)cc3c2C)cc1Cl do in these assays?
D1 agonist: 0.0; DRD3 agonist: -1.5; D1 PAM: 0.7; D1 antag: -2.7

What do the screens show for `Clc1ccc(N=c2ssnc2Cl)cc1`?
D1 agonist: 29.9; DRD3 agonist: 0.9; DRD3 antagonist: 40.9; D1 PAM: -3.2; D1 antag: -4.1

Results for Cc1cc(C)cc(NC(=O)CSc2nc3c([nH]c4ccccc43)c(=O)n2-c2ccc(F)cc2)c1 ?
D1 agonist: 4.4; DRD3 agonist: -19.3; D1 PAM: -0.8; D1 antag: 5.9

Results for O=C(COC(=O)C1CCN(S(=O)(=O)c2ccccc2C(F)(F)F)CC1)NCc1ccc(F)cc1 ?
D1 agonist: 18.4; DRD3 agonist: 256.7*; DRD3 antagonist: -17.8; D1 PAM: 0.6; D1 antag: -12.0

Results for O=C(NC(c1ccc(Cl)cc1)c1cc(Cl)c2cccnc2c1O)c1cccnc1 (stereo unspecified) ?
D1 agonist: 12.9; DRD3 agonist: 2.4; DRD3 antagonist: -100.2*; D1 PAM: -6.2; D1 antag: 6.5

How did CCCCn1nnnc1C(c1ccccc1)N1CCN(C)CC1 (stereo unspecified) do in these assays?
DRD3 agonist: 0.4; DRD3 antagonist: 22.1

Results for COc1ccc(CCNCC(O)COc2c(C)cccc2C)cc1OC (stereo unspecified) ?
D1 agonist: 6.8; DRD3 agonist: 2.8; DRD3 antagonist: inconclusive; D1 PAM: -11.0; D1 antag: -38.1*

What do the screens show for `O=C(Nc1ccc(NC(=O)c2ccco2)cc1)c1ccco1`?
D1 agonist: 0.5; DRD3 agonist: -0.4; DRD3 antagonist: -10.5; D1 PAM: 2.0; D1 antag: -2.0

What do the screens show for `O=C(Nc1ccc(Nc2ccccc2)cc1)c1ccc(Cl)cc1[N+](=O)[O-]`?
DRD3 agonist: -15.5; DRD3 antagonist: -65.7*

Results for CCOC(=O)Cn1c(=N)n(CCOc2ccc3ccccc3c2)c2ccccc21 ?
D1 agonist: 32.3*; DRD3 agonist: 1.4; DRD3 antagonist: 17.8; D1 PAM: -10.0; D1 antag: 5.2

What do the screens show for `CN1CCN(C(c2ccc(F)cc2)c2ccc3cccnc3c2O)CC1` (stereo unspecified)?
DRD3 agonist: -1.8; DRD3 antagonist: -26.9

How did Cc1ccc(NC2=C(CC(=O)O)C(c3ccc(F)cc3)N(c3ccc(C)cc3)C2=O)cc1 (stereo unspecified) do in these assays?
D1 agonist: 1.0; DRD3 agonist: 7.7; D1 PAM: -2.0; D1 antag: -0.7

Results for Cc1cc(N2CCCCCC2)n2nc(C)c(-c3ccccc3)c2n1 ?
D1 agonist: 1.1; DRD3 agonist: 1.8; DRD3 antagonist: 36.1; D1 PAM: 0.9; D1 antag: 1.6

What do the screens show for `O=C(NCCOc1ccc(F)cc1)C1CCC(=O)N(CCCN2CCOCC2)C1` (stereo unspecified)?
D1 agonist: 1.5; DRD3 agonist: -0.3; DRD3 antagonist: 2.3; D1 PAM: 18.3; D1 antag: 5.6

Results for O=C(Nc1ccccc1)c1ccccc1NC(=O)c1ccccc1[N+](=O)[O-] ?
DRD3 agonist: -18.1; DRD3 antagonist: inconclusive

How did O=C(NC(NNc1ccc([N+](=O)[O-])cc1)(C(F)(F)F)C(F)(F)F)c1ccccc1Cl do in these assays?
D1 agonist: 13.0; DRD3 agonist: -5.6; DRD3 antagonist: inconclusive; D1 PAM: -3.1; D1 antag: -37.6*

What do the screens show for `Cc1cc(Br)ccc1NC(=O)C(Cc1ccccc1)NS(=O)(=O)c1ccc(Br)s1` (stereo unspecified)?
D1 agonist: 4.4; DRD3 agonist: 0.4; D1 PAM: -2.1; D1 antag: 3.4

What do the screens show for `Cc1cccc(CSCc2ccc(C(=O)NC3CCCC3)o2)c1`?
D1 agonist: 17.1; DRD3 agonist: -6.9; DRD3 antagonist: 16.0; D1 PAM: -12.3; D1 antag: -45.6*

Results for O=C(CSc1nnc(-c2cccnc2)n1-c1ccccc1)Nc1ccccn1 ?
D1 agonist: 2.2; DRD3 agonist: 5.0; DRD3 antagonist: 2.5; D1 PAM: -2.8; D1 antag: 5.0

Results for CCOC(=O)c1c(C)[nH]c(CCC(=O)NCCCN2CCN(c3cc(Cl)ccc3C)CC2)c1C ?
D1 agonist: 27.5; DRD3 agonist: -30.3; D1 PAM: -4.4; D1 antag: -12.2

What do the screens show for `CN1CCN(c2ccc(Cl)cc2NC(=O)CN2C(=O)NC(C)(c3ccccc3)C2=O)CC1` (stereo unspecified)?
D1 agonist: -0.5; DRD3 agonist: -17.9; DRD3 antagonist: 6.0; D1 PAM: -3.0; D1 antag: -10.3

Results for ClC1(Cl)CC1CSc1nc2ccccc2[nH]1 (stereo unspecified) ?
D1 agonist: 5.3; DRD3 agonist: -0.8; DRD3 antagonist: 3.6; D1 PAM: -2.9; D1 antag: -34.3*

What do the screens show for `CC1=C(c2ccc(C)cc2)S(=O)(=O)NC1=NCc1cccc(F)c1`?
D1 agonist: 0.7; DRD3 agonist: -16.0; D1 PAM: 0.3; D1 antag: 0.6

What do the screens show for `Cc1cc2c(c(=O)n1Cc1cccnc1)C(Cc1ccccc1)C(C#N)=C(N)O2` (stereo unspecified)?
D1 agonist: -0.1; DRD3 agonist: -2.3; DRD3 antagonist: -10.7; D1 PAM: -3.0; D1 antag: -10.7

What do the screens show for `Cc1cc(C)c(Cn2c3ccccc3c3cnn(CC(=O)NCCc4ccccc4)c(=O)c32)c(C)c1`?
D1 agonist: 1.1; DRD3 agonist: -16.8; D1 PAM: -0.7; D1 antag: 7.5

What do the screens show for `COc1ccc(CCNC(=O)c2cc3c(=O)[nH]c4ccc(C)cc4c3s2)cc1OC`?
D1 agonist: 0.9; DRD3 agonist: -3.8; D1 PAM: -2.1; D1 antag: -21.0

How did O=C(NCCCN1CCc2ccccc2C1)Nc1ccc(Br)cc1 do in these assays?
D1 agonist: 40.5*; DRD3 agonist: -7.7; DRD3 antagonist: -55.0*; D1 PAM: -7.0; D1 antag: -25.8

How did CCOC(=O)c1c(NC(=O)C(C)N2CCN(C(=O)c3ccco3)CC2)sc2c1CCCC2 (stereo unspecified) do in these assays?
D1 agonist: 39.9*; DRD3 agonist: 6.0; DRD3 antagonist: -16.5; D1 PAM: -5.4; D1 antag: -2.2

From PubChem
